Assay [1] concerns the target Cytochrome P450 1A2 (Homo sapiens) (UniProt P05177). Description: p450-cyp1a2 (AID 410; calls by dose curve; note: potency is the fitted concentration of half-maximal effect). The essentials:
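O-Demethylation of luciferin 6' methyl ether by human CYP1A2 is monitored as luciferase luminescence. Substrate sits at Km (100uM); enzyme is 20nM. Values are scaled to 57 uM furafylline as maximal inhibition.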

The target of assay [2] is Glucocorticoid receptor (Homo sapiens) (UniProt P04150). Description: GR-GFP Redistribution (AID 450;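 active = compounds whose dose series gives a full or clear partial fitted curve of increased nuclear translocation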; note: potency is the fitted concentration of half-maximal effect).
For assay [3] the target is unchanged. Description: GR-EFC Redistribution (AID 451; calls by dose curve; note: potency is the fitted concentration of half-maximal effect). The settings on record: CHO-K1 GR-EFC translocation, beta-gal luminescence, 2 h. The gist of the method: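 Translocation of GR-ED fusion to nuclear EA restores b-gal, read by luminescence after 1 h room-temperature detection. Engineered CHO-K1 biosensor cells, 1,000/well, exposed 2 h at 37 C to titrations up to 46 uM final.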

Assay [4] addresses ATP-dependent 6-phosphofructokinase (Trypanosoma brucei brucei) (UniProt O15648). Description: qHTS Assay to Find Inhibitors of T. brucei phosphofructokinase: hit validation (AID 492961).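 Note: luminescence reports ADP formed as PFK phosphorylates fructose-6-phosphate with ATP.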 The gist of the method: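 In this biochemical qHTS validation, titrated compounds were tested against 1.25 nM PFK with 0.1 mM ATP and 0.5 mM F6P. Percent activity came from controls lacking or containing enzyme.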

Assay [5] has as its target DNA dC->dU-editing enzyme APOBEC-3G (Homo sapiens) (UniProt Q9HC16). Description: qHTS for inhibitors of Vif-A3G interactions: Validation (AID 588379). The gist of the method: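 Yellow fluorescence (Ex 488, Em 500-530) of Vif-coexpressing HeLa A3G-eYFP cells, scanned by Acumen cytometer, reports blocked A3G degradation. Cells plated at 700/well overnight at 37 deg C before compound addition, then a further overnight compound incubation at 37 deg C.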
In general terms: In qHTS, concentration-response curves come from the screen itself.

The target in assay [6] is Luciferin 4-monooxygenase (Photinus pyralis) (UniProt P08659). Description: Biochemical firefly luciferase enzyme assay for NPC (AID 624030).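 Note: purified P. pyralis luciferase at 10 nM with luciferin and ATP substrate; nearly all actives have a fitted effect of over 70% in size.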 The gist of the method: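 Direct inhibition of firefly luciferase enzyme (10 nM final, 50 mM Tris Acetate) assessed by luminescence within 5 minutes. Percent activity scaled between DMSO and PTC124 positive control, with concentration-effect curves classified by fit quality and response.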

A short description of assay [7]: S16 Schwann cell PMP22 intronic element firefly luciferase assay (AID 624032). Note: nearly all actives have a fitted effect of over 30% in size. The gist of the method: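 Luciferase reporter of PMP22 intronic-element expression in stably transfected S16 rat Schwann cells, read by ONE-Glo luminescence after 24 h compound exposure at 37 C. Activity scaled between DMSO (0%) and positive-control PTC124; concentration-effect curves quality-classified.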

Assay [8] is described as follows: S16 Schwann cell PMP22 intronic element beta-lactamase assay (AID 624044; calls by dose curve; note: nearly all actives have a fitted effect of over 15% in size). The settings on record: S16 rat Schwann cells, PMP22 element beta-lactamase FRET, 24 h; ratio activity, negative = inhibition: at 38.3 µM (top of the series). The gist of the method: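 Beta-lactamase reporter under a PMP22 intronic regulatory element in stable S16 rat Schwann cells; 24 h compound exposure. 460 nm blue signal normalized between DMSO (0%) and potassium clavulanate, with 535 nm FRET tracking viability; curves classed by r2 and response.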

The subject of assay [9] is 7G8. Description: qHTS profiling for inhibitors of Plasmodium falciparum proliferation (AID 504749). Note: nearly all actives have a fitted effect of over 60% in size. Note: potency is the fitted concentration of half-maximal effect. The settings on record: P. falciparum in erythrocytes, SYBR Green DNA, 72 h; series mostly up to 28.7 µM. The essentials:
(§1)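 SYBR Green fluorescence of parasite DNA, read after lysis and overnight dark incubation, measured growth over 72 h in erythrocyte culture at 0.3% parasitemia and 2.5% hematocrit. Data normalised to DMSO and 0.29 uM artemisinin, with plate-drift correction.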

Assay [10] relates to AA1029. Described as above. The settings on record: P. falciparum in erythrocytes, SYBR Green DNA, 72 h; series mostly up to 28.7 µM. The essentials:
as §1

Assay [11] relates to ATS95. The description is as above. The settings on record: P. falciparum in erythrocytes, SYBR Green DNA, 72 h; series mostly up to 28.7 µM. The gist of the method: as §1
For assay [12], the system named is C2A. Described as above. The settings on record: P. falciparum in erythrocytes, SYBR Green DNA, 72 h; series mostly up to 28.7 µM. The gist of the method:
as §1

The test system of assay [13] is CP252. Described as above. The settings on record: P. falciparum in erythrocytes, SYBR Green DNA, 72 h; series mostly up to 28.7 µM. The gist of the method:
as §1

The subject of assay [14] is CP262. The description is as above. The settings on record: P. falciparum in erythrocytes, SYBR Green DNA, 72 h; series mostly up to 28.7 µM. The gist of the method:
as §1

Assay [15] concerns ECU. The assay is described as above. The settings on record: P. falciparum in erythrocytes, SYBR Green DNA, 72 h; series mostly up to 28.7 µM. The gist of the method:
as §1

In assay [16] the test system is JCK. The description is as above. The settings on record: P. falciparum in erythrocytes, SYBR Green DNA, 72 h; series mostly up to 28.7 µM. The essentials:
as §1

The test system of assay [17] is PAD. The description is as above. The settings on record: P. falciparum in erythrocytes, SYBR Green DNA, 72 h; series mostly up to 28.7 µM. The gist of the method:
as §1

Assay [18] relates to PC15. The assay is described as above. The settings on record: P. falciparum in erythrocytes, SYBR Green DNA, 72 h; series mostly up to 28.7 µM. The gist of the method: as §1
The test system of assay [19] is PC49. The description is as above. The settings on record: P. falciparum in erythrocytes, SYBR Green DNA, 72 h; series mostly up to 28.7 µM. The gist of the method:
as §1

Assay [20] relates to SC27B. The description is as above. The settings on record: P. falciparum in erythrocytes, SYBR Green DNA, 72 h; series mostly up to 28.7 µM. The essentials: as §1
In assay [21] the test system is TAB113. Described as above. The settings on record: P. falciparum in erythrocytes, SYBR Green DNA, 72 h; series mostly up to 28.7 µM. The gist of the method: as §1
Assay [22] addresses Mitogen-activated protein kinase 10 (Mus musculus) (UniProt Q61831). Description: JNK3 AlphaScreen Assay (AID 530; active = well fitted curve in either direction with a large enough effect, not every such curve was filed as active;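 note: kinase came from lysate of stimulated human HepG2 cells; signal reports phosphorylation of biotinylated GST-cJun 1-79 at Ser73 with 10 µM ATP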). The essentials:
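qHTS titrations with 15 min compound pre-incubation before adding ATP (10 uM final). Read-out: AlphaScreen of Ser73-phosphorylated biotin-GST-cJun using HepG2 lysate JNK3 activated by IL-1β and TNFα.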
A general note: Bead proximity is the source of the signal in Alpha formats.

Assay [23] concerns the target Cytochrome P450 3A4 (Homo sapiens) (UniProt P08684). Description: qHTS Assay for Inhibitors and Substrates of Cytochrome P450 3A4 (AID 884). Note: potency is the fitted concentration of half-maximal effect; nearly all actives have a fitted effect of over 50% in size. The gist of the method: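 Luminescent readout of luciferin produced by CYP3A4 (20 nM) dealkylation of Luciferin-PPXE, 25 uM (its KM). NADPH-driven reaction ran 60 min at RT after 10 min compound preincubation; data scaled to 57 uM ketoconazole as 100% inhibition.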

Assay [24] shares this target. Description: qHTS Assay for Activators of Cytochrome P450 3A4 (AID 885). Note: nearly all actives have a fitted effect of over 65% in size. The essentials:
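Luminescent readout of luciferin formed from 25 uM Luciferin-PPXE (KM level) by 20 nM CYP3A4 in 200 mM KPO4, with 60 min NADPH-driven reaction at room temperature after 10 min compound exposure. Ketoconazole (57 uM) defined 100% inhibition.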

The target of assay [25] is Cytochrome P450 2D6 (Homo sapiens) (UniProt P10635). Description: qHTS Assay for Inhibitors and Substrates of Cytochrome P450 2D6 (AID 891). Note: nearly all actives have a fitted effect of over 60% in size. Note: potency is the fitted concentration of half-maximal effect. The essentials:
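Luminescent read-out of luciferin formed by 5 nM human CYP2D6 demethylating 30 uM Luciferin-ME EGE (Km level) over 60 min at room temperature after NADPH regeneration addition. Data normalized to full inhibition by 1.43 uM quinidine.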

For assay [26], the target named is Cytochrome P450 2C19 (Homo sapiens) (UniProt P33261). Description: qHTS Assay for Inhibitors and Substrates of Cytochrome P450 2C19 (AID 899). Note: nearly all actives have a fitted effect of over 60% in size. Note: potency is the fitted concentration of half-maximal effect. The gist of the method:
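5nM enzyme + 10uM Luciferin-H EGE (=KM), 50mM KPO4; cpd pin-transferred, 10 min 37C; NADPH regen, 60 min 37C; stopped w/ luciferin detection reagent, 20 min; luminescence. Normalized to 57uM ketoconazole (AC100).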

The target of assay [27] is 3',5'-cyclic-AMP phosphodiesterase 4B (Homo sapiens) (UniProt Q07343). Description: qHTS Assay for Inhibitors of PDE-IV (AID 607; active = well fitted activation curve with a large enough effect in the main read-out, with a control signal flat, not every such curve was filed as active). The essentials:
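Cell-based read-out of cAMP via a modified cyclic nucleotide-gated channel and membrane potential dye (535/590 nm) in HEK293 cells expressing PDE4 endogenously. Compounds tested up to 22.9 uM final; 100 uM RO 20-1724 reference.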

Assay [28] concerns the target Cytochrome P450 2C9 (Homo sapiens) (UniProt P11712). Description: qHTS Assay for Inhibitors and Substrates of Cytochrome P450 2C9 (AID 883). Note: nearly all actives have a fitted effect of over 60% in size. Note: potency is the fitted concentration of half-maximal effect. The gist of the method: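 Inhibition of CYP2C9 is scored as loss of luminescence, with 57uM sulphaphenazole defining 100% inhibition. Substrate Luciferin-H is used at 100uM, equal to its KM; enzyme at 10nM in 25mM KPO4, 60 min at 37C with NADPH regeneration.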

A number with no mark means an inactive call. Inconclusive results are not listed. Active and inactive are the calls of the source. Unless noted, calls come from the whole dose curve; as a rule, active = well fitted curve in the direction sought with a large enough effect; inconclusive = small, poorly fitted or top-dose-only effect, or another doubt; inactive = no such curve, though single readings can be large; an effect the other way counts as inactive or inconclusive.

In PubChem BioAssay (NCATS) one finds Potency and outcome data, which are given here for 7 compounds.

Cytochrome P450 2C19 (Homo sapiens), sequence (P33261 whole entry, looked up): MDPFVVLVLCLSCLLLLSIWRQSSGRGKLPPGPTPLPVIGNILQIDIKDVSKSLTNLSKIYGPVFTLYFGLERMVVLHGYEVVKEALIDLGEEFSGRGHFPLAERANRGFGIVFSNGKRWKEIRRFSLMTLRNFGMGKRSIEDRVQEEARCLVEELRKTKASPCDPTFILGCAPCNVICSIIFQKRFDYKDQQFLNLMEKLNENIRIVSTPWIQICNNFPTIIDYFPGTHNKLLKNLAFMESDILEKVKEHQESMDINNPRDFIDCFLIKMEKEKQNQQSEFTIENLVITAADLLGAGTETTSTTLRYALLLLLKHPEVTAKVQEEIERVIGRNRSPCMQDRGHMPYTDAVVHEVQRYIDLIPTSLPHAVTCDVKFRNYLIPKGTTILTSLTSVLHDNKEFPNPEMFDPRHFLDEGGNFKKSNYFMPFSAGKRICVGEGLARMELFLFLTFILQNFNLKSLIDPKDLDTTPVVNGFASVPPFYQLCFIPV
Cytochrome P450 1A2 (Homo sapiens), sequence (P05177 whole entry, looked up): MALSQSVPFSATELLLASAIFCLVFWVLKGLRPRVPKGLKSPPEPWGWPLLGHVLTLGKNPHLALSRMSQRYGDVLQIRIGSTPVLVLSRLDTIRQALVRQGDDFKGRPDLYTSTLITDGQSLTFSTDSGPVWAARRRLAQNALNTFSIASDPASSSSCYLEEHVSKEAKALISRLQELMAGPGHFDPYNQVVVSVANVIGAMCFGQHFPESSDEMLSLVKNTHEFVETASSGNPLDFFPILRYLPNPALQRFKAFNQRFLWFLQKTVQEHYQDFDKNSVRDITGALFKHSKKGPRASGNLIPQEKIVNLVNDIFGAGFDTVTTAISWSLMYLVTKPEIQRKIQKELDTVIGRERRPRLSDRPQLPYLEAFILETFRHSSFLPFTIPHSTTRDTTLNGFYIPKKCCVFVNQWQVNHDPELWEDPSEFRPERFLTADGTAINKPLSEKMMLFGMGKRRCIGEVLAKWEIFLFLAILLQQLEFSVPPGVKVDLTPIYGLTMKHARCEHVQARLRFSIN
Cytochrome P450 3A4 (Homo sapiens), sequence (P08684 whole entry, looked up): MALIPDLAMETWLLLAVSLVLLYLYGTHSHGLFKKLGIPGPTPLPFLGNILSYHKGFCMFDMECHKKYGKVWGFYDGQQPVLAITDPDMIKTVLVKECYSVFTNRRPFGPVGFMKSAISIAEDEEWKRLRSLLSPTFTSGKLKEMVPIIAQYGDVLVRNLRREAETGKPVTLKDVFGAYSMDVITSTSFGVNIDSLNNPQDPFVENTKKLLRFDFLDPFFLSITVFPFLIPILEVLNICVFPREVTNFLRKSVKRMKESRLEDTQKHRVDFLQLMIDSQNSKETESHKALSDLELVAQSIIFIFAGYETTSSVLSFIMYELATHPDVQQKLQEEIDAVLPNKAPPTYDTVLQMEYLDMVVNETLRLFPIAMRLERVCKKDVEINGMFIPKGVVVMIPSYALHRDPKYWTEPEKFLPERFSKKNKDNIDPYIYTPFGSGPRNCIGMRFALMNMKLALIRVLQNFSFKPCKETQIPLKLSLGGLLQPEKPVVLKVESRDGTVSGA
DNA dC->dU-editing enzyme APOBEC-3G (Homo sapiens), sequence (Q9HC16 whole entry, looked up): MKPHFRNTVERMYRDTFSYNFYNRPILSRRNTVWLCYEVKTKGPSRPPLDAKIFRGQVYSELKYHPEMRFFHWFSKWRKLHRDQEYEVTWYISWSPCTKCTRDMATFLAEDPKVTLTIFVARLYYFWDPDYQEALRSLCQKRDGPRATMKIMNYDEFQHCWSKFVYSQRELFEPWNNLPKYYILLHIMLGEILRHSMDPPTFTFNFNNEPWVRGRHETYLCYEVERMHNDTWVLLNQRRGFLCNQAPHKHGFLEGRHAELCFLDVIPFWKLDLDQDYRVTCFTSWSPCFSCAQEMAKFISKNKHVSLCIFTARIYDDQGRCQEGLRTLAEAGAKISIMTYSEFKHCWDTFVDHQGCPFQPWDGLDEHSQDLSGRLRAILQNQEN
3',5'-cyclic-AMP phosphodiesterase 4B (Homo sapiens), sequence (Q07343 whole entry, looked up): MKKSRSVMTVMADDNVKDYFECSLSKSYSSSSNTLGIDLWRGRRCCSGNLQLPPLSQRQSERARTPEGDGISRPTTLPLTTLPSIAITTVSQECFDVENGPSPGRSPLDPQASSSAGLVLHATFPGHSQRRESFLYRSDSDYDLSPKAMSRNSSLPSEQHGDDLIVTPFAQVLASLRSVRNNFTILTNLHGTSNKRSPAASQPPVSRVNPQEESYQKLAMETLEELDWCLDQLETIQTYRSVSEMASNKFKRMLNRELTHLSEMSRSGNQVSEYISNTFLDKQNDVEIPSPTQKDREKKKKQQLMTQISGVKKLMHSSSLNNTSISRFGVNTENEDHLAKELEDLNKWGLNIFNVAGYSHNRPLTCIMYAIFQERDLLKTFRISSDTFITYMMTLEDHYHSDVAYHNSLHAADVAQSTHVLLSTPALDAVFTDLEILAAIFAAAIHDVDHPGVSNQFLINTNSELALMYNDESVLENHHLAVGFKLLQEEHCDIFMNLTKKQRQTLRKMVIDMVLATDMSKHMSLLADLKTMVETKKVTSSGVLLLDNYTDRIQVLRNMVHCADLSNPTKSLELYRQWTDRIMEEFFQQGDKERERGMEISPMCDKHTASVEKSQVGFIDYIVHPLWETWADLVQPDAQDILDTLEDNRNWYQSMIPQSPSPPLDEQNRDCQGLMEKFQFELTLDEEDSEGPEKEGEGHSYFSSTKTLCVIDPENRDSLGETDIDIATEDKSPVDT
Cytochrome P450 2C9 (Homo sapiens), sequence (P11712 whole entry, looked up): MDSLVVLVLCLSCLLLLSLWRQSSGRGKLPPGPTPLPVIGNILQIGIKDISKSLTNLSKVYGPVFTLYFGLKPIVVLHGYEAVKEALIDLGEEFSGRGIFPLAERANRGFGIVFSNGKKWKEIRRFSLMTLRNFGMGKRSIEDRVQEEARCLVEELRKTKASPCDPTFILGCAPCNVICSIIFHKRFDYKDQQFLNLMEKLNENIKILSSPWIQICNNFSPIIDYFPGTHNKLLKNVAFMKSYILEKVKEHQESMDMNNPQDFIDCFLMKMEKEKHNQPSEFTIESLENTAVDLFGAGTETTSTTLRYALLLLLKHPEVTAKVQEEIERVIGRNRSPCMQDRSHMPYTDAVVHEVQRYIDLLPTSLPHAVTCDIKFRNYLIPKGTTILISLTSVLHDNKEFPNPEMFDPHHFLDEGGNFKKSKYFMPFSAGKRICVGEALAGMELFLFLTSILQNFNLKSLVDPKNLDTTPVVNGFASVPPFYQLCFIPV
Cytochrome P450 2D6 (Homo sapiens), sequence (P10635 whole entry, looked up): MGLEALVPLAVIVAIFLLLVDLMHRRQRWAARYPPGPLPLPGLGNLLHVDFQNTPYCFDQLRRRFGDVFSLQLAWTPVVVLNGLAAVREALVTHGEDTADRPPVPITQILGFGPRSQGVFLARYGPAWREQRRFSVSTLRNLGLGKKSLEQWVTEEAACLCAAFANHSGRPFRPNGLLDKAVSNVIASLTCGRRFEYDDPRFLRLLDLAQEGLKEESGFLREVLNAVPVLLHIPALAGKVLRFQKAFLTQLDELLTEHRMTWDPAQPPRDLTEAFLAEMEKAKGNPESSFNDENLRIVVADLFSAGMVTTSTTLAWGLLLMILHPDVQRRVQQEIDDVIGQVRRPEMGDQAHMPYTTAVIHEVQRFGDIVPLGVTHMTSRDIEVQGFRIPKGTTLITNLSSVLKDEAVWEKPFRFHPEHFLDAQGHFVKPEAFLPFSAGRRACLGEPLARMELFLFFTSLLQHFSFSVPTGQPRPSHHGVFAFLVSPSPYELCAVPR
Glucocorticoid receptor (Homo sapiens), sequence (P04150 whole entry, looked up, the tested form may be a part): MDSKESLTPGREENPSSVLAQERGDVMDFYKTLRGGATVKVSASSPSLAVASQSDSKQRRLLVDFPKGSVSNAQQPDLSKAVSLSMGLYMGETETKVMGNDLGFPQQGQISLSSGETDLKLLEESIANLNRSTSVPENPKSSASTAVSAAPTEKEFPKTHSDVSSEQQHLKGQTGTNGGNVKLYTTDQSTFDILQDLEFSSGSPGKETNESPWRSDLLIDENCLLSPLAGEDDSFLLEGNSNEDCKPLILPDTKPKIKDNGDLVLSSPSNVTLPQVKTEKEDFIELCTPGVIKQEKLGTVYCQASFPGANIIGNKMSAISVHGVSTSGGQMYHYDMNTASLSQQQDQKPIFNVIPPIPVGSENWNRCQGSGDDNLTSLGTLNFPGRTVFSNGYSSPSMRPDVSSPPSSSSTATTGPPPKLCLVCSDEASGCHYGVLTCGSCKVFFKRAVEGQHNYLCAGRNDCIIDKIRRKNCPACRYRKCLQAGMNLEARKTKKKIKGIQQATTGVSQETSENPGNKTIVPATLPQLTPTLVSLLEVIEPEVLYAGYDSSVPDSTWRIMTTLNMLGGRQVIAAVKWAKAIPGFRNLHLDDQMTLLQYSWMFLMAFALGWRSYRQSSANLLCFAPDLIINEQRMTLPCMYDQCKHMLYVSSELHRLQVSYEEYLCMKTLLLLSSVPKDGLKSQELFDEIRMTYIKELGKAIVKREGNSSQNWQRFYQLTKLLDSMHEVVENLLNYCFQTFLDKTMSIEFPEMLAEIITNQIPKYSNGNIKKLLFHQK
Luciferin 4-monooxygenase (Photinus pyralis), sequence (P08659 whole entry, looked up): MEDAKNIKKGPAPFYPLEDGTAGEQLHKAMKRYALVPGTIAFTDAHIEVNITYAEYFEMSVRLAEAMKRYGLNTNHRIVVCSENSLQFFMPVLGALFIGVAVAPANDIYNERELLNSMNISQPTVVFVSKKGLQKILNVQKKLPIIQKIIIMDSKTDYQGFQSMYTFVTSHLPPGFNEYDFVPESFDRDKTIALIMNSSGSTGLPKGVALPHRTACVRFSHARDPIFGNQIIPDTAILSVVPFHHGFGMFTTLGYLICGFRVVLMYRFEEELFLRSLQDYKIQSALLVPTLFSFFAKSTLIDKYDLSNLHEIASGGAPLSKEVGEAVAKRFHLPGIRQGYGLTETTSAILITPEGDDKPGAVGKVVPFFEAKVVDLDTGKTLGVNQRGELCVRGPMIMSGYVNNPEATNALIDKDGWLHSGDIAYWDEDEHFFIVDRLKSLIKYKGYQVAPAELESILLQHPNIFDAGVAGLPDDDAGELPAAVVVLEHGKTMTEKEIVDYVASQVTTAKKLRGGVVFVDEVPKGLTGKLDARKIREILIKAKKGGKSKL

As to `CNc1cc(OC)c(C(=O)N[C@@H]2CCN(Cc3ccccc3)[C@H]2C)cc1Cl`, the Potency in assay [1] is 31.6 µM (active); in assay [2] it was more than 46 µM; in assay [3], more than 46 µM; in assay [9], 6.31 µM (active); in assay [10] it was 14.1 µM (active). For the same compound, the Potency result in assay [4], in assay [6], in [7], in assay [8], in [11] and in [12] was “inactive” throughout. For the same compound, the Potency result in assay [13], in assay [14], in assay [15], in assay [16], in assay [17] and in assay [18] was “inactive” throughout. The Potency result in assay [19], in [20] and in [21] was “inactive” each time. The outcome in assay [5] was inactive.
Consider `COc1cc(O)c2c(=O)cc(-c3ccccc3)oc2c1`, for which the Potency was 0.0251 µM (active) in assay [1]; more than 46 µM in assay [2]; more than 46 µM in assay [3]; 10 µM (active) in [23]; 0.398 µM (active) in assay [26]. In addition, the Potency result in [22], in [24] and in assay [25] was “inactive” in each case. Further, the compound was classed as inactive in assay [5].
For the compound `O=C(CCc1ccc(O)cc1)c1c(O)cc(O)cc1O[C@@H]1O[C@@H](CO)[C@@H](O)[C@@H](O)[C@H]1O`, the Potency entry in [1], in [22], in assay [27] and in assay [25] was “inactive” each time. Also, the Potency in assay [2] was more than 46 µM; in assay [3] it was more than 46 µM; in assay [28], 31.6 µM (active).
Turning to `O=C(/C=C\c1ccc(O)c(O)c1)O[C@H]1C[C@@](O)(C(=O)O)C[C@H](O)[C@@H]1O`, the Potency result in [1], in [22], in assay [27], in assay [28], in assay [25] and in [26] was “inactive” throughout. The Potency in assay [2] and in assay [3] was more than 46 µM each time.
As for `Nc1ccccc1C(=O)C[C@@H](N)C(=O)O`, the Potency entry in assay [1], in assay [22], in [27], in assay [28], in assay [25] and in [26] was “inactive” each time. Further, the Potency in assay [2] and in assay [3] was more than 46 µM throughout.
As to `COc1ccccc1C[C@@H](Cc1nc2ccccc2[nH]1)c1nc2ccccc2[nH]1`, the Potency is 10 µM (active) in assay [1]; more than 46 µM in assay [2]; more than 46 µM in [3]; 12.6 µM (active) in assay [28]; 10 nM (active) in assay [25]. The Potency entry in assay [22] and in assay [27] was “inactive” each time.
For the compound `COc1cc2ccc(=O)oc2c(O)c1OCC=C(C)C`, the Potency in assay [1] is 1.58 µM (active); in assay [2] it was more than 46 µM; in [3] it was more than 46 µM; in [26], 10 µM (active). Further, the Potency entry in assay [22], in assay [27] and in assay [24] was “inactive” in each case. In assay [5], the result was inactive.
